Compound activity (PubChem)
AMA1-RON2 inh: qHTS for Inhibitors of AMA1-RON; Towards Development of Antimalarial Drug Lead: Primary Screen. Plasmodium falciparum AMA1 (3D7) - RON2 peptide interaction. AlphaScreen AMA1-biotinylated RON2 peptide binding. Potency, µM (titrated, usually from 58.2 µM), usual class: inhibitors. 360,000 tested, 0.2% active. AID 720542, 2013; also: nearly all actives have a fitted effect of over 45% in size
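AMA1 (3D7) with his tag at 25 nM final met compounds first, then biotinylated RON2 peptide at 25 nM; detection used donor plus acceptor beads, 10 µg/mL apiece, read by AlphaScreen after 30 min at room temperature.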
SARS PLpro yeast: qHTS of Yeast-based Assay for SARS-CoV PLP; S. cerevisiae expressing SARS-CoV PLpro, growth rescue; Potency, µM (series often up to 32.9 µM), usual class: activators; 330,000 tested, 0.19% active; calls by dose curve; also: nearly all actives have a fitted effect of over 55% in size
LmPK inh: qHTS Assay for Inhibitors of Leishmania Mexicana Pyruvate Kinase (LmPK) | Q27686 | 290,000 tested, 0.37% active | purified LmPK, Kinase-Glo ATP luminescence, 1 h | Potency, µM (highest dose often 57.5 µM), most hits filed as inhibitors
Target sequence (Q27686 whole entry, looked up): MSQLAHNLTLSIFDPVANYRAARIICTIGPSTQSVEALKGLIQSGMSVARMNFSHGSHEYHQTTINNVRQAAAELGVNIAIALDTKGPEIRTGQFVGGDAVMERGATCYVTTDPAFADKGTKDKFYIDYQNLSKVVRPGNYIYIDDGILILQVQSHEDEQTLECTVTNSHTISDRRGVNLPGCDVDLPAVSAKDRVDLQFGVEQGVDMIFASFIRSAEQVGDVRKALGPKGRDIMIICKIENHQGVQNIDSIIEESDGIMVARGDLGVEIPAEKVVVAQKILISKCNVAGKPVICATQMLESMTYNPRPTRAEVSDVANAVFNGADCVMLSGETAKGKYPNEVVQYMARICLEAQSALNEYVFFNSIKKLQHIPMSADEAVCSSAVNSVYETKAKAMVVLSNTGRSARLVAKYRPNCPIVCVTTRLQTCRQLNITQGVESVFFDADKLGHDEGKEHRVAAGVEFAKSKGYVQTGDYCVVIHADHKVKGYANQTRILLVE
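In 50 mM imidazole pH 7.2 with 7 mM MgCl2, LmPK (0.1 nM) turned over PEP (0.5 mM) and ADP (0.1 mM) for 1 h at room temperature. Luciferase read-out of ATP.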
RE007 growth inh: qHTS Assay for Inhibitors of the HIV-1 protein Vpr. AID 651644, 2012. 360,000 tested, 0.21% active. S. pombe RE007 Vpr strain, BacTiter-Glo ATP luminescence, 24 h. Potency, µM (top dose mostly 92.2 µM), most hits filed as inhibitors; active = well fitted falling curve with a large enough effect; inconclusive = small, poorly fitted or top-dose-only effect; inactive = no such curve, though single readings can be large or run the other way; also: nearly all actives have a fitted effect of over 50% in size
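Fission yeast RE007 carrying one integrated HIV-1 vpr copy, seeded at OD 0.01 in PMG+AL medium with 23 nL pinned compound. Grown 24 h at 30 degrees; viability read by BacTiter-Glo luminescence after 5 min.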
TbPYK inhibitor: qHTS of Trypanosoma Brucei Inhibitors; AID 624173, 2012; TbPYK enzyme, Kinase-Glo Plus ATP luminescence, 45 min; 410,000 tested, 0.12% active; Potency, µM (titrated, usually from 76.8 µM), most hits filed as inhibitors; pyruvate kinase (Trypanosoma brucei), Q57TT1; also: nearly all actives have a fitted effect of over 50% in size
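ADP (130 uM final) triggers the TbPYK reaction after compound addition; incubation is 45 min at room temperature. Kinase-Glo Plus is then added and luminescence imaged. Normalized data are fitted to concentration-effect curves.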
Numbers stand for hits; - = inactive; ? = inconclusive; . = not tested or not shown; [ ] = dose if it differs, or a comment. An excerpt weighted towards active compounds, which were near 0.81% of everything screened. Unless noted, calls follow the shape of the dose curve; as a rule, active = well fitted curve in the direction sought with a large enough effect; inconclusive = small, poorly fitted or top-dose-only effect, or another doubt; inactive = no such curve, though single readings can be large; an effect the other way counts as inactive or inconclusive.

SMILES	AMA1-RON2 inh	SARS PLpro yeast	LmPK inh	RE007 growth inh	TbPYK inhibitor
O=C(CSc1nc2[nH]ncc2c(=O)n1-c1ccccc1Br)NCc1ccccc1Cl	-	-	-	-	-
COc1ccc(C(=O)Nc2ccccc2C(=O)N/N=C/c2ccco2)cc1	-	-	25µM	18µM	?
COc1ccc(NC(=O)c2cc(-c3cccs3)on2)c(OC)c1	-	-	-	-	-
Oc1c(Br)cc(/C=N/n2c(-c3ccccc3)n[nH]c2=S)cc1Br	-	-	18µM	-	?
COc1cc(-c2n[nH]c(=S)n2/N=C/c2cccn2C)cc(OC)c1OC	-	-	7.9µM	-	?
CCNC(=O)CC1C(=O)N(c2ccc(F)cc2)C(=S)N1CCc1ccncc1 (configuration not stated)	32µM	-	-	-	-
COc1ccc(NS(=O)(=O)c2cc([N+](=O)[O-])ccc2N/N=C/c2c(C)[nH]c3ccccc23)cc1	-	.	.	-	-
Cc1[nH]c2ccccc2c1/C=N/Nc1ccccc1[N+](=O)[O-]	32µM	-	?	-	-
CNS(=O)(=O)c1cn(CC(=O)N2CCN(c3ccc(C)cc3C)CC2)cc1S(=O)(=O)NC	.	.	.	.	-[15.4 µM]
Cc1nn(CCc2n[nH]c(=S)n2-c2cccc(Cl)c2)c(C)c1[N+](=O)[O-]	-	-	8.9µM	-	?
O=C(CCCSc1ccc(Cl)cc1)Nc1ccccc1O	-	-	-	35µM	-
CC1(Cn2ccnn2)[C@H](C(=O)O)N2C(=O)C[C@H]2S1(=O)=O (some centres not stated)	.	.	.	.	-
CCN1C(=O)CC(N2CCC(Nc3ccc(F)cc3)CC2)C1=O (configuration not stated)	-	-	-	-	-
CCN(Cc1ccccc1)c1ccc(N=Nc2nn(C)c(C)c2[N+](=O)[O-])cc1	10µM	-	-	-	-
COc1ccc(NC(=O)N2CCc3nc(-c4ccccc4)c4c(c3C2)CO[C@@H](C)C4)cc1	.	.	-[11.5 µM]	.	.
Cc1cc(-c2n[nH]c(=S)n2Cc2ccccc2)cs1	-	-	?	-	3.5µM
COc1ccc(OC)c(NC(=O)c2ccc(-c3cccs3)cc2)c1	28µM	-	-	-	-
COc1cccc(-n2cn[nH]c2=S)c1	-	-	-	-	?
COc1ccc(CC(=O)n2[nH]c(=O)ccc2=O)cc1OC	-	-	-	-	7.1µM
COc1ccccc1-c1noc(-c2ccncc2)n1	-	-	?	-	-
Cc1ccc(C)c(Cn2c3ccccc3c3cnn(CC(=O)NCc4ccccc4)c(=O)c32)c1	.	.	.	.	-
CC1(C)C(=O)Nc2ccccc2N1C(=O)COC(=O)c1cccnc1Cl	-	-	.	-	-
Cn1cccc1/C=N/n1c(-c2ccco2)n[nH]c1=S	-	-	-	-	?
Cc1cccc(N2C(=O)CC(N3CCOCC3)C2=O)c1 (configuration not stated)	-	-	-	-	-
COc1ccc(-c2nc(-c3cccs3)no2)cc1	-	-	16µM	-	-
SMILES	AMA1-RON2 inh	SARS PLpro yeast	LmPK inh	RE007 growth inh	TbPYK inhibitor
N#CCSc1nc2[nH]ncc2c(=O)n1-c1ccccc1Br	-	-	11µM	-	-
O=C(CCNc1cccc(F)c1)c1cccc([N+](=O)[O-])c1	-	-	-	?	-
O=[N+]([O-])c1ccccc1-c1nc(-c2ccc(Br)o2)no1	25µM	?	-	-	-
CCOC(=O)c1ccc(N2C(=O)C3CCCN3C2=S)cc1 (configuration not stated)	35µM	-	.	-	-
Cc1c(Cl)cccc1N=Cc1ccc([N+](=O)[O-])s1	-	-	-	16µM	-
CCOC(=O)c1ccc(NC(=O)c2oc3c(c2C)-c2nn(Cc4ccccc4Cl)cc2CC3)cc1	.	.	.	.	-
Cc1ccc(C(=O)CCS(=O)(=O)c2ccc(Br)cc2)cc1	-	-	-	-	-
CCOc1ccc(N2C(=O)C3CCCN3C2=S)cc1 (configuration not stated)	-	-	.	-	-
CN(C)CCN1CCN(C2CN(Cc3cn(Cc4ccc(Cl)cc4)nn3)S(=O)(=O)C2)CC1 (configuration not stated)	-	.	.	-	-
Nc1ccc(Br)cc1C(=O)c1ccccc1	-	-	-[11.5 µM]	-	-
C=CCC1(C(C)CCC)C(=O)NC(=O)NC1=O (configuration not stated)	.	.	.	.	-
COc1nc(C)ccc1-c1noc(-c2ccccn2)n1	-	-	22µM	-	-
Oc1ccc(-c2n[nH]c(=S)n2Cc2ccccc2)cc1	-	-	8.9µM	-	?
Cc1ccc(N)c(C(=O)c2ccc(Br)cc2)c1	16µM	-	-	-	-
COc1ccc(-c2oc3ncn4nc(-c5cccc(C)c5)nc4c3c2-c2ccc(OC)cc2)cc1	.	.	.	.	-
Cc1ccccc1C(=O)N/N=C/c1ccc([N+](=O)[O-])s1	-	-	-	-	-
Cc1cccnc1Nc1nc(-c2ccccn2)cs1	-	-	-	40µM	-
Cc1ccc(C)c(-n2c(-c3csc(C)c3C)n[nH]c2=S)c1	-	-	7.1µM	-	?
COc1ccc(OC)c(C(c2nnnn2CC2CCCO2)N2CCN(C3CCCC3)CC2)c1 (configuration not stated)	-	4µM	-	-	-
CCOC(=O)c1ccc(N2C(=O)CC(N3CCC(Nc4ccc(F)cc4)CC3)C2=O)cc1 (configuration not stated)	-	-	-	7.9µM	-
Cc1scc(-c2n[nH]c(=S)n2Cc2ccccc2)c1C	-	?	?	-	3.2µM
CCOc1ccc(/C=C/c2nc(C#N)c(N3CCN(c4ccccc4)CC3)o2)cc1	.	.	.	.	-
CCN1C(=O)[C@@H]2[C@@H]3CN(S(=O)(=O)c4ccc(C)cc4)[C@@H](c4ccccc4)[C@@H]3C(=O)C[C@@H]2C1=O	-	.	.	-	-
Cc1cccc(-n2c(Cn3nc(C)c([N+](=O)[O-])c3C)n[nH]c2=S)c1	-	-	-	-	-
O=C(CSC1=Nc2ccccc2C2=NC(Cc3ccccc3)C(=O)N12)Nc1ccccc1C(F)(F)F (configuration not stated)	.	.	.	.	-
SMILES	AMA1-RON2 inh	SARS PLpro yeast	LmPK inh	RE007 growth inh	TbPYK inhibitor
CC(=O)C1=C(c2ccc(Br)cc2)C(=O)c2ccccc2C1=O	16µM	-	-	?	-
Brc1ccc(-c2nc(-c3ccccn3)no2)o1	-	-	32µM	?	-
Cc1ccc(NC(=O)Cn2ccn(-c3ccc(F)c(F)c3)c(=O)c2=O)cc1C	.	.	.	.	-
N#Cc1cc(-c2ccccc2)nn1-c1ccccc1	-	-	25µM	-	14µM
CCc1nc2sc3c(c2c(=O)n1NC(=O)CCl)CCCC3	-	10µM	-	-	-
CS/C(Nc1cc(Cl)ccc1Cl)=C(/C#N)C(=O)c1ccco1	-	-	22µM	-	32µM
Brc1ccc(-c2noc(-c3ccccn3)n2)o1	-	-	?	?	-
